For 40 compounds, growth results are on record in PubChem BioAssay (NCI).

Compounds without any hit were thinned out: in the full panel of roughly 83,000, 20% have a hit.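 48-hour exposure, single concentration, 96-well plates; percent growth endpoint where 0 means no net growth. Active: below 10.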 Calls of active or inactive are those of the source.

For the assay, the system named is SNB-75 CNS. Nature of the assay: NCI-60 one-dose screen, 48 h (100 = growth as untreated, 0 = no growth, -100 = all killed). Particulars: 10 µM unless noted. Here is the method:
Growth inhibition of the SNB-75 human tumor cell line is measured as a screen for anti-cancer activity. Cells are grown in 96 well plates and exposed to the test compound for 48 hours. Compounds are tested at a single concentration, which is 10^-5 M for most compounds. The reported endpoint is percent growth (GI% or GIPRCNT), where numbers from 0 - 100% represent growth inhibition, and numbers from -100% - 0 represent cell death. For example, a value of 40 represents 60% growth inhibition. A value of 0 means no net growth occurred over the course of the experiment. A value of -40 indicates 40% of cells at the beginning of the experiment died by the end of the experiment. A value of -100 means all cells are dead at the end of the experiment.
NCI-60 Human Tumor Cell Lines Screen was performed using the standard one-dose NCI protocol, which is described in more detail at https://dtp.cancer.gov/discovery_development/nci-60/default.htm.
Compounds with GIPRCNT values below 10 were considered active. Activity score was based on GIPRCNT using the following formula: […]
Score is 0 for GIPRCNT values of 100 or above, 50 for GIPRCNT values of 0, and 100 for GIPRCNT values of -100.
Regarding `Cn1cc(-c2nc(-c3c[nH]c4ncccc34)cs2)c2ccccc21`, the growth is 77.6% (inactive).
With `COc1cc(-c2cc3ncccc3c3[nH]c(=O)c4cccnc4c23)cc(OC)c1OC` the figure was -3.35% (active).
The same measure for `COc1cc(-c2nc(-c3ccccc3)c(-c3ccccc3)[nH]2)cc(OC)c1O`: 29.7% (inactive); for `O=C(O)c1cccc2c1C(=O)N(c1ccc3c(c1)Cc1ccccc1-3)C2=O`: 91.6% (inactive); for `COc1cccc(-c2nn(-c3ccccc3)cc2-c2ccnc(NCCNS(=O)(=O)c3ccc(C(F)(F)F)cc3)c2)c1`: 46.8% (inactive).
With `N#CC1c2ccccc2-c2ccccc2N1C(=O)c1ccccc1` (stereo not given) the figure was 39.8% (inactive); with `CC1=NN(c2ccc(S(=O)(=O)O)cc2Cl)C(=O)C1`, 90.2% (inactive).
Turning to `O=C(Nc1ccc(/C=C2\SC(=O)N(Cc3ccc(OC(F)(F)F)cc3)C2=O)cc1)c1ccc(Cl)c([N+](=O)[O-])c1`, the growth is 85.5% (inactive).
Consider `CC1(C)NC2=C(C(Nc3cccnc3)N1)C(c1ccc([N+](=O)[O-])cc1)C(C(=O)c1ccc(N=[N+]=[N-])cc1)O2` (stereo not given), for which the growth is 96.2% (inactive).
The same measure for `C#CCn1c2c(c3ccccc31)C[C@]1(C)[C@H]3CC[C@@H]4[C@@H]5C(=CCC[C@H]5C(=C)C)CC[C@@]4(C)[C@]3(C)CC[C@H]1C2(C)C`: 90.3% (inactive).
Regarding `COc1cc(-c2cc3ncccc3c3nc(OCCN(C)C)c4cccnc4c23)cc(OC)c1OC`, the growth was -36.8% (active).
With `Fc1ccc2[nH]cc(-c3nc(-c4c[nH]c5ncccc45)cs3)c2c1` the figure was -17.2% (active); with `O=S(=O)(NCCNc1cc(-c2cn(-c3ccccc3)nc2-c2cccc(O)c2)ccn1)c1cccc(F)c1`, 48.1% (inactive).
With `CC(=O)Oc1ccccc1C(=O)/C=C/c1cccc([N+](=O)[O-])c1` the figure was 60.2% (inactive); with `Nc1nc2c(c(=O)[nH]1)C(c1ccc3c(c1)OCO3)C=C(C(=O)O)N2` (stereo not given), 85.6% (inactive); with `CN1CCN(c2ccc3nc(-c4[nH]ncc4Nc4ncnc5c4OCCCN5)[nH]c3c2)CC1`, -93.1% (active).
With `Cn1c(=O)c2c(ncn2CCC(=O)Nc2ccc(F)cc2)n(C)c1=O` the figure was 91.5% (inactive); with `C=C1CC[C@@H](C(=O)OC)Cc2nc(C)ccc21`, 100% (inactive).
With `CN(C)c1ccc(N)c2ccccc12`, the growth is 101% (inactive).
In the case of `Cc1ccsc1-c1ccc2c(c1)COC2(CCCN(C)C)c1ccc(F)cc1` (stereo not given), the growth was 34.9% (inactive).
With `COc1cc2c(cc1-c1c(C)noc1C)ncc1nc(C3CCCCC3)n([C@@H](C)COC(F)F)c12` the figure was 31.3% (inactive).
The same measure for `O=C1C=Cc2ncccc2C1=O`: 119% (inactive); for `Cc1oc(-c2ccccc2Cl)cc1C(=O)Nc1ccc(S(N)(=O)=O)cc1`: 89.9% (inactive); for `O=C(NO)c1ccc(Cn2c(=O)n(CCc3ccc(O)cc3)c(=O)c3ccccc32)cc1`: 47.8% (inactive).
The same measure for `CCc1cccc(CC)c1NC(=O)c1sc2nc3c(cc2c1N)CCCC3`: 54.2% (inactive); for `NCCn1cc(-c2nc(-c3c[nH]c4ncccc34)cs2)c2cc(F)ccc21`: 64.2% (inactive).
For the compound `COc1cc(-c2cc(-c3nc4ccccc4[nH]3)[nH]n2)cc(OC)c1OC`, the growth is 51.9% (inactive).
With `N#C/C(=C\c1ccc(-c2ccc(Br)cc2)o1)c1nc(-c2ccco2)cs1` the figure was 78.9% (inactive); with `Nc1nc(N)c2nc3c(nc2n1)CCCCCCCCCC3`, 79.2% (inactive).
The same measure for `COC(=O)[C@]12CC[C@@H](C)[C@H](C)[C@@H]1C1=CC[C@@H]3[C@@]4(C)C(c5ncon5)=C[C@@](C)(CO)C4=CC[C@@]3(C)[C@]1(C)CC2`: 55.5% (inactive); for `Cn1cc(-c2nc(-c3c[nH]c4ncccc34)cs2)c2cc(F)ccc21`: 31.6% (inactive).
As for `COc1ccc(/C=C2\N=C(c3ccccc3)N(c3cc(OC)c(OC)cc3C(=O)N3N=C(C)CC3=O)C2=O)cc1`, the growth is 87.6% (inactive).
The same measure for `O=C(N/N=C\c1c(O)ccc2ccccc12)C1CC1`: 53.8% (inactive); for `N#C/C(=C\c1ccc(-c2ccc(Cl)cc2)o1)c1nc(-c2ccco2)cs1`: 86.5% (inactive).
The same measure for `CC(=O)O[C@H]1CC[C@@]2(C)[C@@H](CC[C@@H]3[C@@H]2CC(=O)[C@@]2(C)[C@H]3C[C@@H](C3CCCC3=O)[C@@H]2C(C)=O)C1` (stereo not given in full): 97.4% (inactive).
The same measure for `Cc1ccc(S(=O)(=O)Nc2ccc(-c3cc(-c4cccc(F)c4)c(C#N)c(=O)[nH]3)cc2)cc1`: 85% (inactive); for `NC1(N)C=CC2=C(C=C1)C1(N)C3=C(C=CC(N)(N)C=C3)N2C2(N)C3=C(C=CC(N)(N)C=C3)N1C1=C2C=CC(N)(N)C=C1`: 93.9% (inactive).
Regarding `C[C@H]1[C@H]2C3=CC[C@@H]4[C@@]5(C)C/C(=C/c6ccco6)C(=O)C(C)(C)[C@@H]5CC[C@@]4(C)[C@]3(C)CC[C@@]2(C(=O)N2CCOCC2)CC[C@@H]1C`, the growth was 99.4% (inactive).
The same measure for `Cc1nn(-c2ccc(Br)cc2)c2nc3[nH]c(=O)[nH]c(=O)c3nc12`: 74.6% (inactive); for `Cc1cc(N2CCCC2)nc(N(CCNc2ccnc3cc(Cl)ccc23)Cc2ccco2)n1`: 68.8% (inactive).
